Among the data in PubChem BioAssay (NCATS) are Potency and activity change, negative = cytotoxicity values, retold here.

Records with an inconclusive call do not appear. Entries that show only a call come without a potency. A number with no mark means an inactive call. The source made the active and inactive calls. The call rests on the fitted dose curve; in most records, active means well fitted cell-killing curve with a large enough effect; inconclusive means small, poorly fitted or top-dose-only effect, or effect the other way; inactive means flat fitted curve, though single readings scatter. Where a SMILES comes first, the peptide text is derived from it. [ ]: non-standard residue; d: D form. ξ: configuration not given here. ξPhe(βξ-Me) = CC(c1ccccc1)C(N)C(=O)O; GABA = NCCCC(=O)O
Potency means the concentration at half of the fitted maximal effect.

The test system of this test is HeLa. Description: Primary qHTS to identify gynecologic anti-cancer compounds using libraries of approved drugs and bioactive compounds (AID 1345084). Further: nearly all actives have a fitted effect of over 55% in size. The conditions noted are these: Gynecologic cancer cell panel viability, ATPlite luminescence, 48 h; series mostly up to 57.5 µM. In short, it runs like this: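 In this quantitative HTS, cell killing is estimated from loss of ATP-dependent luciferase light. Cells see five compound concentrations over a 48 h exposure.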
On the technique in general: In qHTS, concentration-response curves come from the screen itself.
For the compound `COC(=O)C1C(CC(C)=O)C=CC(O)C12Oc1cc(C)cc(O)c1C2=O` (stereo not drawn), the Potency entry is “inactive”.
As for `CC1(C)CCC[C@@]2(C)[C@H]1[C@H](O)C=C1COC(=O)[C@@]12O`, the Potency entry is “inactive”.
As to `O=C(O)Cc1nn(Cc2nc3cc(C(F)(F)F)ccc3s2)c(=O)c2nccnc12`, the Potency result is “inactive”.
For `CC1CCC2(C(=O)OC3OC(CO)C(O)C(O)C3O)CCC3(C(=O)O)C(=CCC4C5(C)CCC(OC6OC(C)C(O)C(O)C6O)C(C)(C)C5CCC43C)C2C1C` (stereo not drawn), the Potency result is “inactive”.
Same read-out and setting: the entry for `CC(CO[C@@H]1O[C@H](COC(=O)/C=C/c2ccc(O)c(O)c2)[C@@H](O)[C@H](O)[C@H]1O)C1(O)COC(=O)C1` (stereo partly drawn) is “inactive”; for `CCCCN(CCCC)C(=O)CN1C[C@H](c2ccc3c(c2)OCO3)[C@@H](C(=O)O)[C@@H]1c1ccc(OC)cc1` it is “inactive”; for `CC(C)C(=O)O[C@@H]1[C@@H](O)[C@@H](O[C@H]2O[C@H](CO)[C@@H](O)[C@H](O)[C@H]2O)O[C@H](CO)[C@H]1O` it is “inactive”.
The same measure, in the same setting: the entry for `CC1(C)CC[C@]2(C(=O)O)CC[C@]3(C)C(=CCC4[C@@]5(C)CCC(O[C@@H]6OC[C@H](O)[C@H](O)[C@H]6O[C@@H]6O[C@H](CO)[C@@H](O)[C@H](O)[C@H]6O)[C@@](C)(CO)C5CC[C@]43C)[C@@H]2C1` (stereo partly drawn) is “inactive”; for `CCc1c(CC(N)=O)c2cc(OCCCP(=O)(O)O)ccc2n1Cc1ccccc1` it is “inactive”; for `COc1ccc(C[C@H](N)C(=O)N[C@H]2[C@@H](O)[C@H](n3cnc4c(N(C)C)ncnc43)O[C@@H]2CO)cc1` it is 2000 nM (active).
Still for that read-out and setting: the entry for `COC(=O)C1=CO[C@@H](O[C@@H]2O[C@H](CO)[C@@H](O)[C@H](O)[C@H]2O)[C@@H]2[C@@H](C(=O)OC)[C@@H](O)C(O)[C@H]12` (stereo partly drawn) is “inactive”; for `CC(C)CC1NC(=O)C(C(C)c2ccccc2)NC(=O)C(C(C)C)NC(=O)C(C)NC(=O)CCCNC(=O)C(Cc2c[nH]c3ccccc23)NC(=O)C(C)NC1=O` (stereo not drawn) (cyclo([GABA]AV[ξPhe(βξ-Me)]LAW); configuration not given here) it is “inactive”.
Take `C=C1CCC2C(C)(C)C(O)CCC2(C)C1CCC(C)CCOC(=O)CCC(=O)O` (stereo not drawn): the Potency entry was “inactive”.
As for `COc1cc(C)c(C(=O)O[C@H]2[C@@H](O)[C@H](n3ccc(=O)[nH]c3=O)O[C@@H]2CO)c(OC)c1`, the Potency result is “inactive”.
In the case of `COC(=O)C1=COC(O[C@@H]2O[C@H](CO)[C@@H](O)[C@H](O)[C@H]2O)/C(=C\COC(=O)c2ccc(OC3OC(CO)C(O)C(O)C3O)c(OC)c2)C1CC(=O)OCCc1ccc(O)cc1` (stereo partly drawn), the activity change, negative = cytotoxicity was 2.44% [at 11.6 µM].
With `COc1cc(CC(COC2OC(CO)C(O)C(O)C2O)c2cc(/C=C/CO)cc(OC)c2O)ccc1O` (stereo not drawn), the Potency result is “inactive”.
For the compound `CC1(C)C[C@H]2C3=CCC4[C@@]5(C)CC[C@H](O[C@H]6O[C@H](C(=O)O)[C@@H](O)[C@H](O)[C@H]6O[C@H]6O[C@H](CO)[C@@H](O)[C@H](O)[C@H]6O[C@@H]6O[C@H](CO)[C@@H](O)[C@H](O)[C@H]6O)[C@](C)(CO)C5CC[C@@]4(C)[C@]3(C)CC[C@@]2(C)[C@H](O[C@@H]2OC[C@H](O)[C@H](OC3O[C@H](CO)[C@@H](O)[C@H](O)[C@H]3O)[C@H]2O)[C@@H]1O` (stereo partly drawn), the activity change, negative = cytotoxicity is 2.32% [at 6.55 µM].
Regarding `O=C1N(CC2CCCCN2)CCN1c1ccccc1` (stereo not drawn), the Potency entry is “inactive”.
Turning to `CCCOc1ccn2c(C(C)=O)cc(-c3ccccc3S(C)(=O)=O)c2c1`, the Potency result was “inactive”.
Still for that read-out and setting: in the case of `COc1cc(/C=C/C(=O)O[C@H]2[C@H](O)[C@@H](CO)O[C@@]2(CO)O[C@H]2O[C@H](COC(=O)c3ccc(O)cc3)[C@@H](O)[C@H](O)[C@H]2O)cc(OC)c1OC` it was “inactive”; in that of `OC[C@H]1O[C@@H](n2cnc3c2NC=NC[C@H]3O)C[C@@H]1O`, “inactive”; in that of `CNc1nc(Nc2cnn([C@H]3CCN(C4COC4)C[C@@H]3F)c2Cl)ncc1C(F)(F)F`, “inactive”.
`CCCCS(=O)(=O)Nc1ncnc(OCCOc2ncc(Br)cn2)c1-c1ccc(Br)cc1`: the Potency result is “inactive”.
As for `CC/C=C/CC1=C(CCCCCCCC(=O)O)CCC1=O`, the Potency entry was “inactive”.
Take `C[C@@H]1O[C@@H](OC[C@H]2O[C@@H](OCCc3ccccc3)[C@H](O)[C@@H](O)[C@@H]2O)[C@H](O)[C@H](O)[C@H]1O`: the Potency entry is “inactive”.
Same read-out and setting: in the case of `C=C[C@](C)(CC/C=C(\C)C(=O)O)O[C@@H]1OC[C@H](O)[C@H](O)[C@H]1O` it was “inactive”; in that of `FC(F)(F)c1cc(C(F)(F)F)c2ccc3nc(-c4nnco4)cn3c2n1`, “inactive”; in that of `C[C@@H]1O[C@@H](OC[C@H]2O[C@@H](OCC3CCC4CC3C4(C)C)[C@H](O)[C@@H](O)[C@@H]2O)[C@H](O)[C@H](O)[C@H]1O` (stereo partly drawn), “inactive”.
Still for that read-out and setting: in the case of `O=C1[C@H](O[C@@H]2O[C@H](CO)[C@@H](O)[C@H](O)[C@H]2O)Oc2ccccc2N1O` it was “inactive”.
`C[C@@H]1O[C@@H](O[C@H]2[C@H](OC(=O)[C@]34CCC(C)(C)C[C@H]3C3=CCC5[C@@]6(C)C[C@H](O)[C@H](O[C@@H]7O[C@H](CO[C@@H]8OC[C@H](O)[C@H](O)[C@H]8O)[C@@H](O)[C@H](O)[C@H]7O)C(C)(C)C6CC[C@@]5(C)[C@]3(C)C[C@H]4O)OC[C@@H](O)[C@@H]2O)[C@H](O)[C@H](O[C@@H]2OC[C@](O)(CO)[C@H]2O)[C@H]1O[C@@H]1OC[C@H](O)[C@H](O[C@@H]2OC[C@@H](O)[C@H](O)[C@H]2O)[C@H]1O` (stereo partly drawn): the activity change, negative = cytotoxicity was 19.1% [at 6.55 µM].
Turning to `COC(=O)C1C(c2ccc(O)cc2)C(C(=O)OC)C1c1ccc(O)cc1` (stereo not drawn), the Potency result was “inactive”.
On the same count and under the same terms, in the case of `CCN[C@@H]1C[C@H](N)[C@@H](O[C@H]2OC(CN)=CC[C@H]2N)[C@H](O)[C@H]1O[C@H]1OC[C@](C)(O)[C@H](NC)[C@H]1O` it was “inactive”; in that of `CCOC(=O)[C@H]1O[C@@H]1C(=O)N[C@@H](CC(C)C)C(=O)NCCC(C)C`, “inactive”.
Still for that read-out and setting: in the case of `CC(=O)N1c2ccccc2C2(O)CC3C(=O)NC(CC(C)C)C(=O)N3C12` (stereo not drawn) it was “inactive”.
Take `CC(C)=CCC/C(C)=C/CC/C(C)=C/CC[C@]1(C)CCc2cc(O)cc(C)c2O1`: the Potency entry is “inactive”.
Still for that read-out and setting: in the case of `O=C(c1ccc(NS(=O)(=O)c2cccc3cccnc23)cc1)N1CCN(CC2CC2)CC1` it was “inactive”.
Same read-out and setting: in the case of `COc1cc(N2CCC(O)CC2)ccc1Nc1cc(Nc2ccccc2S(=O)(=O)C(C)C)c2cc[nH]c2n1` it was “inactive”.
For `C[C@@H]1O[C@@H](O[C@H]2[C@H](OC(=O)[C@]34CCC(C)(C)C[C@H]3C3=CCC5[C@@]6(C)C[C@H](O)[C@H](O[C@@H]7O[C@H](CO)[C@@H](O[C@@H]8O[C@H](CO)[C@@H](O)[C@H](O)[C@H]8O)[C@H](O)[C@H]7O)[C@@](C)(CO)C6[C@H](O)C[C@@]5(C)[C@]3(C)C[C@H]4O)OC[C@H](O)[C@@H]2O)[C@H](O)[C@H](O)[C@H]1O[C@@H]1OC[C@@H](O)[C@H](O[C@@H]2OC[C@](O)(CO)[C@H]2O)[C@H]1O` (stereo partly drawn), the activity change, negative = cytotoxicity was 5.03% [at 6.55 µM].
